Experimental data as given in the supplement of paper PMC6555819.

What was measured:
Assay in all cases: PBM binding z-score (relative to random genomic background probes); higher = stronger binding; sequences stand for … in GC…GCGATTGACAGCGTAGAATGAAGG
[1] = tested on: FXR:RXRa (NR concentration 270 nM, RXRa partner concentration 90 nM)
Method in brief: (§1)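 Custom Agilent 4×180K protein-binding microarrays carried double-stranded probes, each with a 34-nt variable region. These regions held direct-repeat seeds, single-nucleotide variants, half-site ablations and random human genomic background sequences. Ligand-free nuclear receptor dimers were incubated on the arrays for 1 h, antibodies against each partner (one per run) detected binding, and scanned fluorescence was regression-normalized. Binding z-scores take the random background probes as reference.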

[2] = tested on: LXRa:RXRa (NR concentration 270 nM, RXRa partner concentration 90 nM)
Method in brief: as §1

[3] = tested on: LXRa homodimer (NR concentration 270 nM)
Method in brief: as §1

[4] = tested on: LXRb:RXRa (NR concentration 270 nM, RXRa partner concentration 90 nM)
Method in brief: as §1

[5] = tested on: LXRb homodimer (NR concentration 270 nM)
Method in brief: as §1

[6] = tested on: PPARa:RXRa (NR concentration 270 nM, RXRa partner concentration 90 nM)
Method in brief: as §1

[7] = tested on: PPARg:RXRa (NR concentration 180 nM, RXRa partner concentration 90 nM)
Method in brief: as §1

[8] = tested on: PPARg:RXRa 270nM:90nM, anti-RXR (NR concentration 270 nM, RXRa partner concentration 90 nM)
Method in brief: as §1

[9] = tested on: PPARg:RXRa 30nM:10nM, anti-RXR (NR concentration 30 nM, RXRa partner concentration 10 nM)
Method in brief: as §1

[10] = tested on: PPARg:RXRa 90nM:30nM, anti-RXR (NR concentration 90 nM, RXRa partner concentration 30 nM)
Method in brief: as §1

[11] = tested on: PPARg:RXRa DBDmut IVT, anti-RXR (DBD mutation: RXRa K156A/R161A, NR concentration 270 nM, RXRa partner concentration 90 nM)
Method in brief: as §1

[12] = tested on: PPARg:RXRa IVT, anti-PPARg (NR concentration 270 nM, RXRa partner concentration 90 nM)
Method in brief: as §1

[13] = tested on: PPARg DBDmut:RXRa IVT, anti-PPARg (DBD mutation: PPARg1 K132A/R137A, NR concentration 270 nM, RXRa partner concentration 90 nM)
Method in brief: as §1

[14] = tested on: PPARg DBDmut IVT, anti-PPARg (DBD mutation: PPARg1 K132A/R137A, NR concentration 270 nM)
Method in brief: as §1

[15] = tested on: PPARg homodimer (NR concentration 180 nM)
Method in brief: as §1

[16] = tested on: PXR:RXRa (NR concentration 270 nM, RXRa partner concentration 90 nM)
Method in brief: as §1

[17] = tested on: PXR homodimer (NR concentration 270 nM)
Method in brief: as §1

[18] = tested on: RARa:RXR (NR concentration 270 nM, RXRa partner concentration 90 nM)
Method in brief: as §1

[19] = tested on: RARa homodimer (NR concentration 270 nM)
Method in brief: as §1

[20] = tested on: RARb:RXRa (NR concentration 270 nM, RXRa partner concentration 90 nM)
Method in brief: as §1

Sequence	PBM binding z-score [1]	PBM binding z-score [2]	PBM binding z-score [3]	PBM binding z-score [4]	PBM binding z-score [5]	PBM binding z-score [6]	PBM binding z-score [7]	PBM binding z-score [8]	PBM binding z-score [9]	PBM binding z-score [10]	PBM binding z-score [11]	PBM binding z-score [12]	PBM binding z-score [13]	PBM binding z-score [14]	PBM binding z-score [15]	PBM binding z-score [16]	PBM binding z-score [17]	PBM binding z-score [18]	PBM binding z-score [19]	PBM binding z-score [20]
ACTAGCAGGCCAAGGATCACTCAAGATTAGTCCG	-0.313	-0.212	-0.373	-0.592	-0.598	0.628	2.12	3.37	1.33	2.55	0.88	0.675	-0.388	-0.36	0.0853	-0.479	-0.469	-0.293	0.362	0.296
CCTAGGAGGCCAGGGTCACTCAAGCATTTCGCTT	1.76	1.21	-0.383	1.7	-1.15	3	0.95	1.71	-0.259	0.653	0.19	1.11	-0.773	-1.85	1.09	2.28	-0.346	2.55	-0.732	2.67
ATATGTAGTTTAAGGGTCATTCAGGTTGGTTCGC	4.61	4.11	2.99	4.07	1.53	5.03	6.25	6.64	5.02	6.74	1.53	3.45	1.66	1.44	3.5	5.01	3.06	4.34	2.87	3.42
TCAGATAGGTGAAGGTAACTCAGGTACGCAGTCG	0.487	1.73	-0.148	0.791	-0.21	1.32	1.01	2.26	3.97	3.01	3.31	1.87	0.193	-0.0331	0.849	0.435	0.291	0.668	0.648	1.1
CCGACTGGGGCATAAGGTTACCAAAAGCCAGCCC	0.243	1.26	-0.202	0.884	-1.26	2.36	2.34	3.15	0.904	2.48	2.7	3.25	-0.301	-0.942	0.779	0.576	-0.64	1.73	0.0494	1.81
CGTCGAAGGTCAGAGAGGTCAGTGAATGCCGAGT	6.25	5.11	3.28	4.34	0.365	4.79	3.57	4.39	1.28	3.06	2.6	3.03	-0.434	-0.601	6.33	6.06	11.6	5.68	3.9	5.05
GCTGCTAGGTCAACTGATGGTTAGCTAAAGCTCG	4.53	2.96	0.0508	1.97	0.22	3.58	2.88	3.09	0.818	1.99	5.04	4.29	1.41	-0.602	1.62	1.55	-0.971	2.73	-0.0413	4.31
TCTATTAGTTGATGAGGGCAACCGAAACAGCGGA	0.667	0.683	0.18	0.607	0.412	1.07	0.347	2	3.62	2.83	2.06	0.967	0.312	0.843	1	0.877	0.351	0.981	0.755	1.41
ACTCGGAGGACAAAGGTCAGAGGTACGCCAGTGA	4.04	4.06	1.7	3.26	-0.137	5.14	7.26	6.74	4.88	7.16	0.77	3.42	0.61	0.441	3.17	3.86	0.587	4.61	0.603	4.43
CGAACTAGCTCATTGACAGGACAGTGAATAGTAA	-0.457	-0.373	0.0523	-0.29	-0.335	-0.257	0.0799	-0.461	-0.245	-0.396	-0.0116	-0.052	0.48	0.24	-0.35	-0.133	0.129	0.164	0.183	-0.386
GCTTGTAGATCAAGCTTAAGAAAGACTAAGCTAA	-0.441	-0.75	-0.914	-0.777	-1.32	-0.455	-0.439	-0.251	-0.693	-0.381	0.937	0.0262	-0.496	-0.218	-0.356	-0.566	-0.868	-0.0967	-0.929	-1.78
TTACCAAGGTGAGCTGAGGTCGTTCATCCAACTC	1.08	1.32	0.0661	0.862	-1.08	1.68	0.347	1	0.0261	0.463	1.05	2.17	-0.164	-0.434	-0.159	5.33	0.906	1.82	-0.552	1.74
ATATGTAGGTTACATCCGTGTCATTCAGGCTATG	0.799	4.06	0.794	1.81	0.59	3.6	5.07	4.33	1.88	3.27	7.68	7.5	2.03	4.51	1.36	0.878	0.202	0.935	0.528	1.28
TCGCCTAGGTCAGATCGGGCCAGTATACGCTATA	1.75	1.2	-0.481	0.65	-0.762	1.71	0.474	1.19	1.68	1.28	1.92	1.11	-0.622	-0.724	-0.2	1.23	-0.531	1.05	-0.742	3.12
